According to PubChem BioAssay AID620 (Sanford-Burnham Center for Chemical Genomics, 2007):
About 360 (0.41%) of roughly 87,000 compounds were called active. Rule as the data show it: active = cytotoxicity above about 50%; inactive = the rest. Many of the other results were omitted from the sample, so actives are more common in it than they were.

Assay: HT1080 cell viability loss – fluorescence readout (AID 620);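 also: cells exposed to compound overnight then 4 h with Alamar Blue; 0% = vehicle DMSO and 100% = killing control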
Conditions: at 10 µM, hits give high values

Compound	cytotoxicity
COc1ccc(S(=O)(=O)Nc2ccc(N(C)C(C)=O)cc2)cc1	4.3% (inactive)
Oc1ccc(Nc2nc(-c3ccc4ccccc4c3)cs2)cc1	53.6% (active)
CC(=O)c1c(C)[nH]c(C(=O)N2CCN(c3ccc(F)cc3)CC2)c1C	-1.4% (inactive)
COc1ccc(C(=O)SC2=NCCS2)cc1	-11.1% (inactive)
COc1ccc(CC(=O)N2CCCc3ccccc32)cc1	-11% (inactive)
CN1CCC(N(C)C(=O)c2ccccc2Nc2ccc(SC(F)F)cc2)CC1	5.3% (inactive)
CN(C)c1ccc(-c2nn3c(-c4ccccc4Cl)nnc3s2)cc1	57.2% (active)
Cc1cc(NC(=O)c2ccco2)ccc1-n1cnnn1	-8.1% (inactive)
CC(/C=N/NC(=O)c1n[nH]c2c1CCC2)=C\c1ccccc1	71.7% (active)
CCNC(=O)CSc1nnc(-c2ccc(OC)cc2)n1CC(C)C	-18.3% (inactive)
O=C1NC(c2ccccc2)C(C(=O)c2cccs2)=C1O (stereo not given)	-9.1% (inactive)
O=C(CSCc1ccccc1)Nc1ccc(Cl)cn1	20.2% (inactive)
CCOC(=O)CCP(=O)(O)C(C)(O)c1ccccc1 (stereo not given)	-7.3% (inactive)
COCC(=O)Nc1c(C(=O)Nc2ccccc2OC)oc2ccccc12	-17.1% (inactive)
C=C(C)COc1ccc(-c2n[nH]c(C)c2-c2ccc(OC)cc2)c(O)c1	-14.1% (inactive)
CC(=O)Nc1ccc(-c2cc(NC(C)=O)n(-c3ccccc3)n2)cc1	-2.5% (inactive)
Cc1cccnc1Nc1nc(-c2ccc(O)c(O)c2)cs1	9.2% (inactive)
CCOc1c(OC)cccc1C1CC(=O)Nc2cc3c(cc21)OCCO3 (stereo not given)	-3.8% (inactive)
CO/N=C\C(=N\Nc1ccc(OC)cc1)C(=O)c1ccccc1	-0.7% (inactive)
COc1cccc(NC(=O)CC2C(=O)NC3CCCCC3N2C(=O)c2ccc(F)cc2)c1 (stereo not given)	-16.2% (inactive)
Cc1nc2ccc(NC(=O)Cc3ccsc3)cc2s1	-7.3% (inactive)
CC1=CC(C)(C)N(C(=O)CSc2nccn2C)c2cc(C)ccc21	-6.8% (inactive)

Compound	cytotoxicity
COc1cccc(C(c2sc3nc(C)nn3c2O)N2CCc3ccccc3C2)c1 (stereo not given)	-7.4% (inactive)
Cc1ccc2cc(-c3noc(C4CCCCC4)n3)c(=O)[nH]c2c1	-0.9% (inactive)
Cc1cccc(C)c1-n1c(C)cc(/C=C2\NC(=O)NC2=O)c1C	15.3% (inactive)
CCN(CC)c1ccc(-c2nn3c(-c4n[nH]c5c4CCC5)nnc3s2)cc1	55.1% (active)
COc1ccc2c(c1)sc1nc(-c3ccccc3)cn12	75.6% (active)
COc1cc(OC)cc(-c2nnc(SCC(=O)N3CCCC3)o2)c1	9% (inactive)
COc1ccc(CNC(=O)C2CC(c3ccc(F)cc3)=NO2)cc1 (stereo not given)	3.2% (inactive)
COC(=O)[C@H](C)NC(=O)Nc1ccc(S(N)(=O)=O)cc1	-17.4% (inactive)
COc1cc(C(=O)N2CCN(C(=O)c3ccccc3)CC2)cc(OC)c1OC	-2.8% (inactive)
CC1(C)CC(=O)C2=C(C1)OC1=C(C(=O)CC(C)(C)C1)C2c1ccc(O)cc1O	63.3% (active)
CCOC(=O)/C(=C\c1cccnc1)C(=O)c1cc(C(C)=O)c(Nc2ccccc2)s1	75.6% (active)
Cc1nn(-c2ccccc2)c(N2CCCC2)c1/C=N/n1cnc2scc(-c3ccccc3)c2c1=O	-0.7% (inactive)
COc1ccc(OC)c(NC(=O)CN2C(=O)c3ccccc3S2(=O)=O)c1	-3.4% (inactive)
CC(=O)NC1C(=O)N(C)c2ccc(Br)cc21 (stereo not given)	-16.4% (inactive)
N#CC1=C(N)Oc2c(ccc3cccnc23)C1c1cccnc1 (stereo not given)	39.8% (inactive)
O=C(c1ccc(F)cc1)C(CN1CCOCC1)c1ccccc1 (stereo not given)	61% (active)
COc1ccc(-c2cc(C(F)(F)F)nc(S(C)(=O)=O)n2)cc1	11.7% (inactive)
CCOC(=O)CSc1nc(-c2ccccc2)cc(C(F)(F)F)n1	-7.2% (inactive)
O=C(N1CCOCC1)n1nnc2ccccc21	-1.4% (inactive)
O=C(NC1CCN(C(=O)N2c3ccccc3Sc3ccccc32)CC1)c1ccco1	3.2% (inactive)
CCOC(=O)CSC1=C(C#N)C(c2ccc(C)o2)CC(=O)N1 (stereo not given)	59.5% (active)
CCOc1ccc(C(=O)N2CCCC2)cc1OC	4.1% (inactive)

Compound	cytotoxicity
O=C(NC1CC1)c1sccc1-n1cccc1	4% (inactive)
O=C(Nc1cc(C(F)(F)F)ccc1N1CCOCC1)c1ccc[n+]([O-])c1	8.9% (inactive)
COC(=O)c1cc2ccsc2n1CC(=O)N(C)c1ccccc1	-3.5% (inactive)
NS(=O)(=O)c1ccc(CCNc2nc(CN3CCCCC3)nc3sc4c(c23)CCC4)cc1	28.3% (inactive)
Cc1ccc(-c2noc(CCCN3C(=O)c4ccccc4C3=O)n2)cc1	-3.5% (inactive)
CCCCCCn1c2c(c(=N)c3c1CCC3)CCC2	12.4% (inactive)
CCC(Oc1ccccc1)C(=O)Nc1nnc(C)s1 (stereo not given)	-5.1% (inactive)
CCC(=O)Nc1ccc(NC(=O)c2cc3ccccc3o2)cc1	-1.5% (inactive)
CCNC(=O)c1ccccc1-c1nc(-c2ccccc2Cl)no1	-5.2% (inactive)
Cn1c(=N)n(CC(=O)O)c2ccccc21	0.2% (inactive)
O=C(NCCc1c[nH]c2ccccc12)c1cnc2sccn2c1=O	-1.9% (inactive)
CN(C)c1ccc(-c2nn3c(-c4ccc(Cl)cc4Cl)nnc3s2)cc1	52.2% (active)
Fc1ccc2[nH]c3c(N4CCN(c5ccccc5)CC4)ncnc3c2c1	-4.2% (inactive)
CC(=O)N(c1ccc(Cl)cc1)c1c[nH]c2ccccc12	3.1% (inactive)
Cc1ccnc(NC(=O)c2cc(-n3cnnc3)ccc2Cl)c1	12.1% (inactive)
COc1ccc(C(=O)n2nc(-c3ccco3)nc2N)cc1	25.6% (inactive)
Cc1ccc2cc3c(N)c(C(=O)N4CCOCC4)sc3nc2c1	3.2% (inactive)
O=C(Cc1n[nH]c(=O)c2ccccc12)OCC(=O)c1ccc2c(c1)OCCO2	60.4% (active)
Cn1c2ccccc2c2cc(C(=O)O)ccc21	6.9% (inactive)
CC1=C(C(=O)OCc2ccccc2)C(c2ccco2)C2=C(CC(C)(C)CC2=O)N1 (stereo not given)	-6.1% (inactive)
CCC(C)(C)n1c(=O)[nH]c2c(c1=O)CCC2	25.2% (inactive)
